Hit rate of the full screen: of about 2,100 compounds, about 1,100 (52%) were called active. Another 27% or so got no clear call; they are omitted. So high a share suggests a set chosen from earlier hits. Some of the results follow. Unmarked numbers belong to inactive results. The call rests on the fitted dose curve; in most records, active means well fitted inhibition curve with a large enough effect; inconclusive means small, poorly fitted or top-dose-only effect; inactive means no such curve, though single readings can be large or run the other way.
Potency means the concentration at half of the fitted maximal effect.

DNA dC->dU-editing enzyme APOBEC-3G (Homo sapiens), sequence (Q9HC16 whole entry, looked up): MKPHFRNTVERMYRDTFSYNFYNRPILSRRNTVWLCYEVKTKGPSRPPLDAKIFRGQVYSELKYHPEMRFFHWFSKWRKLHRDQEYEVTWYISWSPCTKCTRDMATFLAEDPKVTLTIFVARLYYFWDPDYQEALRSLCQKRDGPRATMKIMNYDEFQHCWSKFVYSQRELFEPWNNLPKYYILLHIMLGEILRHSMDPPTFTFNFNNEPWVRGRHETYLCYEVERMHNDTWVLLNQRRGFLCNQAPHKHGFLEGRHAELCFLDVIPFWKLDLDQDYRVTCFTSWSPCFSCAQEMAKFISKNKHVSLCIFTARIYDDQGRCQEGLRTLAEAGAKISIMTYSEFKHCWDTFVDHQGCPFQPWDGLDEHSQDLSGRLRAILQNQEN

The target in the test is DNA dC->dU-editing enzyme APOBEC-3G (Homo sapiens) (UniProt Q9HC16). Nature of the test: qHTS for inhibitors of Vif-A3G interactions: Cherry picks counterscreen.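 Further: hits raise yellow fluorescence by blocking Vif-driven A3G-eYFP degradation; nearly all actives have a fitted effect of over 70% in size.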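 On max response: max response given as percent of control signal.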 The following applies: HeLa A3G-eYFP + Vif (tagged APOBEC3G with the HIV-1 protein that degrades it), eYFP fluorescence, 24 h. The method in brief:
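HeLa cells stably expressing A3G-eYFP and Vif were treated for 24 h at 37 deg C with compounds at several concentrations; yellow fluorescence (Ex 488 nm, Em 500-530 nm) read by Acumen Explorer, MG132 as positive control.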
On to `COc1ccc(N2CC(C(=O)N/N=C/c3ccc(C)cc3)CC2=O)cc1` (centres undefined), for which the Potency is 7.04 µM (active).
For the compound `NNC(=S)Nc1c(F)cc(F)cc1Br`, the max response was -0.636%.
Regarding `COc1ccc2c(c1)c1nc3ccccc3nc1n2CC(=O)OC(C)C`, the max response is -18.3%.
For the compound `N#CC1=C(N)Oc2cc(N)ccc2C1C1CC=CCC1` (centres undefined), the Potency is 5.59 µM (active).
On the same count and under the same terms, the value for `COc1ccccc1-c1cc(NC=O)c2ncc(-c3ccc(S(C)(=O)=O)cc3)n2c1` was 17.7 µM (active).
Consider `O=C(Nc1ccccc1OC(=O)c1ccccc1)c1ccccc1`, for which the Potency is 17.7 µM (active).
Turning to `COc1ccc(NC(=O)CN2C(=O)C3(SCC(=O)N3c3ccccc3)c3ccccc32)cc1Cl` (centres undefined), the max response is 10.4%.
In the case of `CCOC(=O)c1cc(-c2ccccc2)sc1NC(=S)Nc1cc(C)ccn1`, the Potency is 18.4 µM (active).
The same measure, in the same setting: the value for `O=C(NC1CCCCC1)c1cccc2c1C(=O)c1ccc(N3CCC(Cc4ccccc4)CC3)cc1S2(=O)=O` was 15.8 µM (active).
Same read-out and setting: in the case of `CCCCn1c(NC(=O)c2ccco2)c(S(=O)(=O)c2ccc(C)cc2)c2nc3ccccc3nc21` it was 20.6 µM (active); in that of `COc1cc(C2C(C#N)=C(N)Oc3cc(O)ccc32)cc2c1OCO2` (centres undefined), 11.2 µM (active).
Regarding `O=C(c1ccccc1)C1C(=O)c2ccccc2C1=O`, the max response is -3.97%.
In the case of `CCc1cccc2cc3c(N)c(C(=O)Nc4ccc(S(=O)(=O)N5CCCC5)cc4)sc3nc12`, the Potency was 5.59 µM (active).
The same measure, in the same setting: the value for `Cn1cccc1/C=C1\CC(C(C)(C)C)C/C(=C\c2cccn2C)C1=O` (centres undefined) was 8.2 µM (active); that for `COc1ccccc1N=C(C)C1=C(O)CC(c2ccccc2)CC1=O` (centres undefined) was 0.559 µM (active).
Still for that read-out and setting: the value for `O=S(=O)(Nc1nc2ccccc2nc1Nc1cccc(S(=O)(=O)N2CCCCC2)c1)c1ccccc1` was 20.6 µM (active).
For `O=c1[nH]ncc2c3ccccc3n(Cc3cccc(Cl)c3)c12`, the Potency was 18.4 µM (active).
On the same count and under the same terms, the value for `CCCC(=O)Nc1nc2ccc(NC(=O)c3ccccc3F)cc2s1` was 15.8 µM (active); that for `Nc1ccccc1C=C1Cc2ccccc2C1=O` was 7.31 µM (active).
Same read-out and setting: in the case of `Clc1ccc(/C=N/NC2=Nc3cccc4cccc2c34)cc1` it was 20.6 µM (active); in that of `Cc1noc(C)c1COc1cccc(C(=O)OC(C)C(=O)Nc2ccc3c(c2)OCO3)c1` (centres undefined), 3.53 µM (active).
The same measure, in the same setting: the value for `C=CCNc1nc2cc(-c3cccc(Cl)c3)sc2c(=O)n1C` was 14 µM (active).
With `CC[n+]1ccccc1/C=C1\Sc2ccc(C)cc2N1C`, the Potency was 20.6 µM (active).
Same read-out and setting: the value for `CN[C@H]1CCc2cc(OC)c(OC)c(OC)c2-c2ccc(N(C)CC(OC)OC)c(=O)cc21` was 6.27 µM (active).
As to `COc1ccccc1NC(=O)c1oc2ccccc2c1NC(=O)c1cccc(OC)c1OC`, the Potency is 5.8 µM (active).
As for `COc1ccc(/C=C2\Oc3cc(OC(=O)N4CCOCC4)ccc3C2=O)c(OC)c1`, the max response was -18.4%.
For the compound `COc1ccccc1NC(=O)c1sc2ncn(CC(=O)Nc3ccccc3)c(=O)c2c1C`, the Potency was 18.4 µM (active).
Turning to `O=C1S/C(=C\c2ccc(N3CCOCC3)o2)C(=O)N1c1ccccc1`, the Potency is 1.98 µM (active).
The same measure, in the same setting: the value for `Cc1nnc(NC(=O)CSc2nc(C(C)C)nc3ccccc23)s1` was 6.27 µM (active).

(Values after PubChem BioAssay AID651813 (National Center for Advancing Translational Sciences (NCATS), 2012).)
